In all, about 5,500 compounds went through this assay and about 2,000 (36%) were called active. Inconclusive results (about 18%) are left out. No stated cut-off is given here; in the data, active means normalized growth mostly below about 0.91 (no sharp cut-off); inconclusive means no clear call, values can overlap the other calls; inactive means mostly above about 0.92. Some of the results follow.
Test: chemical genetic growth profiling, strain panel (AID 1159580);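 further: tested at 20 µM; growth read once vehicle control cultures reached saturation at 30 °C; 1 = growth at the plate median or of vehicle wells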
Conditions: growth OD

Measured: normalized growth

COc1cc(C(=O)O)cc(OC)c1OC
inactive: S. cerevisiae deletion strains, locus YAL013W, strain DEP1, stronger effect = lower value 1.02 | S. cerevisiae deletion strains, locus YBR021W, strain FUR4, stronger effect = lower value 1.01 | S. cerevisiae deletion strains, locus YBR229C, strain ROT2, stronger effect = lower value 1.01 | S. cerevisiae deletion strains, locus YCL029C, strain bik1, stronger effect = lower value 1.04 | S. cerevisiae deletion strains, locus YDL035C, strain GPR1, stronger effect = lower value 1.04 | S. cerevisiae deletion strains, locus YDL074C, strain BRE1, stronger effect = lower value 1.05 | S. cerevisiae deletion strains, locus YDL101C, strain DUN1, stronger effect = lower value 1.02 | S. cerevisiae deletion strains, locus YDL134C, strain PPH21, stronger effect = lower value 1.01 | S. cerevisiae deletion strains, locus YDL185W, strain tfp1, stronger effect = lower value 1.03 | S. cerevisiae deletion strains, locus YDL192W, strain arf1, stronger effect = lower value 1.02 | S. cerevisiae deletion strains, locus YDR101C, strain arx1, stronger effect = lower value 1.02 | S. cerevisiae deletion strains, locus YDR162C, strain NBP2, stronger effect = lower value 1.02 | S. cerevisiae deletion strains, locus YDR318W, strain mcm21, stronger effect = lower value 1.02 | S. cerevisiae deletion strains, locus YDR388W, stronger effect = lower value 1.03 | S. cerevisiae deletion strains, locus YDR502C, strain sam2, stronger effect = lower value 1.02 | S. cerevisiae deletion strains, locus YEL061C, strain CIN8, stronger effect = lower value 1.01 | S. cerevisiae deletion strains, locus YER110C, stronger effect = lower value 1.03 | S. cerevisiae deletion strains, locus YER155C, strain BEM2, stronger effect = lower value 1.01 | S. cerevisiae deletion strains, locus YER167W, strain BCK2, stronger effect = lower value 1.03 | S. cerevisiae deletion strains, locus YGL078C, strain dbp3, stronger effect = lower value 1.03 | S. cerevisiae deletion strains, locus YGL086W, strain mad1, stronger effect = lower value 1.03 | S. cerevisiae deletion strains, locus YGL248W, strain PDE1, stronger effect = lower value 1.02 | S. cerevisiae deletion strains, locus YGR078C, strain PAC10, stronger effect = lower value 1.03 | S. cerevisiae deletion strains, locus YGR135W, strain pre9, stronger effect = lower value 1.02 | S. cerevisiae deletion strains, locus YGR252W, strain gcn5, stronger effect = lower value 1.09 | S. cerevisiae deletion strains, locus YHR030C, strain SLT2, stronger effect = lower value 1.02 | S. cerevisiae deletion strains, locus YHR079C, strain IRE1 (second series), stronger effect = lower value 1.02 | S. cerevisiae deletion strains, locus YHR094C, strain hxt1, stronger effect = lower value 1.02 | S. cerevisiae deletion strains, locus YHR129C, strain ARP1, stronger effect = lower value 1.02 | S. cerevisiae deletion strains, locus YHR200W, strain rpn10, stronger effect = lower value 1.02 | S. cerevisiae deletion strains, locus YIL066C, strain RNR3, stronger effect = lower value 1.04 | S. cerevisiae deletion strains, locus YIL073C, strain SPO22, stronger effect = lower value 1.09 | S. cerevisiae deletion strains, locus YIL125W, strain kgd1, stronger effect = lower value 1.03 | S. cerevisiae deletion strains, locus YIR030C, strain dcg1, stronger effect = lower value 1.02 | S. cerevisiae deletion strains, locus YJL095W, strain BCK1, stronger effect = lower value 1.02 | S. cerevisiae deletion strains, locus YJL134W, strain LCB3, stronger effect = lower value 1.02 | S. cerevisiae deletion strains, locus YJL168C, strain set2, stronger effect = lower value 1.03 | S. cerevisiae deletion strains, locus YJL187C, strain SWE1 (second series), stronger effect = lower value 1.03 | S. cerevisiae deletion strains, locus YJR043C, strain POL32, stronger effect = lower value 1.03 | S. cerevisiae deletion strains, locus YJR075W, strain HOC1, stronger effect = lower value 1.04 | S. cerevisiae deletion strains, locus YKL009W, strain mrt4, stronger effect = lower value 1.08 | S. cerevisiae deletion strains, locus YKL068W, stronger effect = lower value 1.04 | S. cerevisiae deletion strains, locus YKL085W, strain MDH1 (second series), stronger effect = lower value 1.07 | S. cerevisiae deletion strains, locus YKL085W, strain MDH1, stronger effect = lower value 1.07 | S. cerevisiae deletion strains, locus YKR001C, strain vps1, stronger effect = lower value 1.02 | S. cerevisiae deletion strains, locus YLR039C, strain RIC1, stronger effect = lower value 1.07 | S. cerevisiae deletion strains, locus YLR058C, strain SHM2, stronger effect = lower value 1.02 | S. cerevisiae deletion strains, locus YLR102C, strain apc9, stronger effect = lower value 1.02 | S. cerevisiae deletion strains, locus YLR262C, strain YPT6, stronger effect = lower value 1.09 | S. cerevisiae deletion strains, locus YLR268W, strain sec22, stronger effect = lower value 1.02 | S. cerevisiae deletion strains, locus YLR330W, strain CHS5, stronger effect = lower value 1.02 | S. cerevisiae deletion strains, locus YLR342W, strain FKS1 (second series), stronger effect = lower value 1.04 | S. cerevisiae deletion strains, locus YLR371W, strain rom2, stronger effect = lower value 1.04 | S. cerevisiae deletion strains, locus YLR418C, strain cdc73, stronger effect = lower value 1.04 | S. cerevisiae deletion strains, locus YML016C, strain PPZ1, stronger effect = lower value 1.02 | S. cerevisiae deletion strains, locus YML032C, strain rad52, stronger effect = lower value 1.03 | S. cerevisiae deletion strains, locus YML124C, strain tub3, stronger effect = lower value 1.02 | S. cerevisiae deletion strains, locus YMR078C, strain ctf18, stronger effect = lower value 1.06 | S. cerevisiae deletion strains, locus YMR223W, strain ubp8, stronger effect = lower value 1.02 | S. cerevisiae deletion strains, locus YMR263W, strain SAP30, stronger effect = lower value 1.02 | S. cerevisiae deletion strains, locus YMR307W, strain GAS1, stronger effect = lower value 1.03 | S. cerevisiae deletion strains, locus YNL067W, strain RPL9B, stronger effect = lower value 1.03 | S. cerevisiae deletion strains, locus YNL128W, strain TEP1, stronger effect = lower value 1.03 | S. cerevisiae deletion strains, locus YNL153C, strain GIM3, stronger effect = lower value 1.01 | S. cerevisiae deletion strains, locus YNL233W, strain BNI4, stronger effect = lower value 1.03 | S. cerevisiae deletion strains, locus YNL250W, strain rad50, stronger effect = lower value 1.03 | S. cerevisiae deletion strains, locus YNL271C, strain bni1, stronger effect = lower value 1.02 | S. cerevisiae deletion strains, locus YNL298W, strain CLA4, stronger effect = lower value 1.01 | S. cerevisiae deletion strains, locus YNL307C, strain MCK1, stronger effect = lower value 1.05 | S. cerevisiae deletion strains, locus YNL322C, strain KRE1, stronger effect = lower value 1.02 | S. cerevisiae deletion strains, locus YNR052C, strain pop2, stronger effect = lower value 1.03 | S. cerevisiae deletion strains, locus YOL006C, strain TOP1, stronger effect = lower value 1.2 | S. cerevisiae deletion strains, locus YOL012C, strain htz1 1.18 | S. cerevisiae deletion strains, locus YOL147C, strain pex11, stronger effect = lower value 1.02 | S. cerevisiae deletion strains, locus YOR061W, strain CKA2, stronger effect = lower value 1.02 | S. cerevisiae deletion strains, locus YOR069W, strain VPS5, stronger effect = lower value 1.01 | S. cerevisiae deletion strains, locus YOR136W, strain idh2, stronger effect = lower value 1.02 | S. cerevisiae deletion strains, locus YOR144C, strain elg1, stronger effect = lower value 1 | S. cerevisiae deletion strains, locus YOR184W, strain ser1, stronger effect = lower value 1.02 | S. cerevisiae deletion strains, locus YOR316C, strain cot1, stronger effect = lower value 1.02 | S. cerevisiae deletion strains, locus YPL055C, strain LGE1, stronger effect = lower value 1.05 | S. cerevisiae deletion strains, locus YPL241C, strain CIN2, stronger effect = lower value 1.02 | S. cerevisiae deletion strains, locus YPR119W, strain clb2, stronger effect = lower value 1.02 | S. cerevisiae deletion strains, locus YPR141C, strain kar3, stronger effect = lower value 1.02 | S. cerevisiae deletion strains, locus YPR163C, strain tif3, stronger effect = lower value 1.02 | S. cerevisiae deletion strains, locus YPR167C, strain met16, stronger effect = lower value 1.03 | S. cerevisiae deletion strains, strain wtn01, stronger effect = lower value 1.03 | S. cerevisiae strains, strain wild type, stronger effect = lower value 1.02

Source: PubChem BioAssay AID1159580 (chemical genetic matrix, 2015)
